IL1B secr inh = qHTS for Inhibitors of Inflammasome Signaling: IL-1-beta AlphaLISA Primary Screen; THP-1 LPS/ATP IL-1B secretion, AlphaLISA, 16 h; stronger effect = lower value; activity change, % at 57.5 µM; actives 4.7% (n = 360,000); in the data active = activity change below about -50%; inconclusive = mostly about -30% to -49%
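Secreted IL-1B measured by AlphaLISA bead assay after 16 h compound exposure of THP-1 cells; compounds (final up to 57.5 uM) added 1 h before LPS (250 ng/mL) and ATP (1.25 mM) stimulation; lower signal means less secretion.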
HT1080NT lethal = qHTS for induction of synthetic lethality in tumor cells producing 2HG: qHTS for the HT-1080-NT fibrosarcoma cell line | Potency, µM (titrated, usually from 46.1 µM), hits mostly cytotoxic | AID 686970, 2013 | actives 1.6% (n = 360,000) | HT-1080-NT fibrosarcoma viability, CellTiter-Glo ATP luminescence, 48 h;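 note: NT is the 2HG producing partner of a matched IDH1 knockdown line; nearly all actives have a fitted effect of over 55% in size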
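Compounds were tested in concentration-response format on HT-1080-NT cells for 48 hours at 37 degrees C. Cell viability came from CellTiter-Glo luminescence; curves were classified by r2, response magnitude and activity.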
DT40 TDP1 CPT = qHTS for Inhibitors of human tyrosyl-DNA phosphodiesterase 1 (TDP1): qHTS in cells in presence of CPT; chicken DT40 Tdp1-/-;hTDP1 cells + 20 nM CPT, ATP luminescence, 48 h; Potency, µM (top dose mostly 46.2 µM), actives largely listed as inhibitors; actives 12% (n = 420,000); note: nearly all actives have a fitted effect of over 55% in size
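Chicken DT40 Tdp1-/- cells stably complemented with human TDP1 were seeded at 400 cells/well in medium containing 20 nM camptothecin, exposed to pin-transferred compounds, and grown at 37 °C for at least 48 hr. Viability was read as ATP luminescence.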
TDP1 cell noCPT = qHTS for Inhibitors of human tyrosyl-DNA phosphodiesterase 1 (TDP1): qHTS in cells in absence of CPT; AID 686978, 2013; Potency, µM (highest dose often 46.2 µM), most hits filed as inhibitors; DT40 Tdp1-/- hTDP1 cells, no CPT, ATP luminescence, 48 h; actives 15% (n = 420,000); note: nearly all actives have a fitted effect of over 55% in size
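Camptothecin absent (DMSO only). Human TDP1-complemented DT40 knockout cells, 400 cells/well, 37 °C for minimum 48 hr; ATP measured via CellTiter-Glo, 30 min dark incubation, luminescence.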
HT1080 IDH1KD tx = qHTS for induction of synthetic lethality in tumor cells producing 2HG: qHTS for the HT-1080-IDH1KD cell line. HT-1080 IDH1 knockdown viability, ATP luminescence, 48 h. Potency, µM (series often up to 46.1 µM), most hits filed as cytotoxic. actives 2% (n = 360,000). AID 686971, 2013
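% activity derives from luminescence (CellTiter-Glo), normalised to DMSO and no-cell wells. HT-1080-IDH1KD cells, 750/well, had 48 h compound exposure at 37 °C.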
Hits are given with their value; . = inactive; ? = inconclusive; / = not tested or not shown; [ ] = another dose, or the depositor's remark. Shown are actives, neighbours in structure and some others; about 19% of the full set was active somewhere. Unless noted, calls come from the whole dose curve; as a rule, active = well fitted curve in the direction sought with a large enough effect; inconclusive = small, poorly fitted or top-dose-only effect, or another doubt; inactive = no such curve, though single readings can be large; an effect the other way counts as inactive or inconclusive.

SMILES | IL1B secr inh | HT1080NT lethal | DT40 TDP1 CPT | TDP1 cell noCPT | HT1080 IDH1KD tx
COc1ccc(N2CCN(C(=O)Cn3ncc4c3-c3cc(C)ccc3OC4)CC2)cc1 | / | / | . | . | /
O=C1C=C(c2cccc(Br)c2)C[C@@H](c2ccc(Cl)cc2)C1 | . | . | 16µM | ? | .
COC(=O)c1ccccc1NC(=O)c1ccc(-c2ccc(Br)cc2)o1 | . | . | . | 1.6µM | .[9.24 µM]
O=C(c1cnn2c1NC(c1ccc(Br)cc1)CC2C(F)(F)F)N1CCN2CCCC2C1 (stereo not given) | . | ? | 18µM | ? | ?
CO[C@H]1O[C@@H]2O[C@@]3(C)CC[C@H]4[C@H](C)CC[C@@H]([C@H]1C)[C@@]24OO3 | / | / | 2.7µM | 1.5µM | /
COc1ccc(N(CC(=O)NCc2ccco2)C(=O)CCC(=O)Nc2nccs2)cc1 | . | . | . | . | .
O=C(NN=Cc1cccc(O)c1O)c1ccccc1 | . | ? | 2.59µM | 4.61µM | ?
CCn1c(C)nc2cc(-c3nc4n(n3)Cc3ccccc3-4)ccc21 | ? | 2.1µM | 6.5µM | 7.3µM | 1.8µM
Cc1ccc(-n2ncc(C(=O)NCc3cccs3)c2C2CCN(C(=O)OC(C)(C)C)CC2)cc1 | / | / | 23.1µM | ? | /
CCCCNC(=O)C(NC(=O)c1cnccn1)C(=O)c1ccccc1 (stereo not given) | . | . | . | . | .
O=C(NC(=S)NCC1CCCO1)c1ccc([N+](=O)[O-])cc1 (stereo not given) | . | . | . | . | .
COc1ccc(S(=O)(=O)NCc2cccnc2)cc1NC(=O)c1ccccc1 | . | . | . | . | .
COc1cccc(S(=O)(=O)N(C)C[C@H]2OCc3cn(nn3)CCCC(=O)N([C@@H](C)CO)C[C@@H]2C)c1 | . | . | . | . | .
C[C@H](CO)N1C[C@H](C)[C@@H](CN(C)CC2CCOCC2)Oc2cc(C#Cc3ccccc3F)ccc2S1(=O)=O | . | . | 18µM | 9.2µM | .
COc1ccc(Cl)cc1N/C(N)=N/c1nc(C)cc(C)n1 | . | . | . | . | .
NNc1nc2c(-c3ccc(Cl)cc3)nnn2c2ccccc12 | . | . | 10µM | ? | .
Cc1cc(C(F)F)nn1CC(=O)Nc1cc([N+](=O)[O-])ccc1F | . | . | . | . | .
NCCCNCCCCNC(=O)C(O)NC(=O)CCCCCCN=C(N)N (stereo not given) | / | / | 1.2µM | 1.2µM | /
COCCC(=O)N1CCC(Oc2ccc(C(=O)NCCc3cnn(C)c3)cc2)CC1 | . | . | . | . | .
C[C@H]1CN([C@@H](C)CO)C(=O)c2cccc(NC(=O)c3nc4ccccc4s3)c2O[C@H]1CN(C)C(=O)Nc1ccc(F)cc1 | ? | ? | ? | ? | .
O=C(COC(=O)CSc1ccc([N+](=O)[O-])cc1)NCC1CCCO1 (stereo not given) | . | . | . | . | .
CCCOc1ccc(Cc2c(Cl)nc(SC)nc2OC)cc1 | . | . | . | . | .
COC(=O)c1cc(C)nc2c1c(=O)nc(SCc1ccccc1F)n2C1CC1 | / | / | . | . | /
CCC[C@H]1COCCS(=O)(=O)N1Cc1ccc(F)cc1 | / | / | . | . | /
COC(=O)c1c(NC(=O)C2=COCCO2)sc(C)c1C | -60.3 | . | . | ? | .
SMILES | IL1B secr inh | HT1080NT lethal | DT40 TDP1 CPT | TDP1 cell noCPT | HT1080 IDH1KD tx
O=C1OCC(c2ccc(Cl)s2)=C1c1ccccc1[N+](=O)[O-] | -65 | . | . | ? | .
CCN(CC(=O)NCc1ccc(Cl)cc1)C(=O)CCC(=O)c1ccc(F)cc1 | . | . | ? | ? | .
CCOC(=O)c1c(-c2ccccc2)csc1NC(=O)CSc1nc(C)cc(C)n1 | . | . | ? | 23.1µM | .
C=Cn1nc(C)c2ccccc2c1=O | . | . | . | . | .
CCOC(=O)Nc1cccc(OCC(=O)Nc2ccc3c(c2)CCC3)c1 | . | . | ? | 23µM | .
Cc1nc2ccc(C(=O)N3c4ccccc4N=C(c4ccc5c(c4)OCO5)C3C(=O)NCc3ccccc3)cc2[nH]1 (stereo not given) | . | . | 2.1µM | 1.6µM | .
COc1ccc(OCC(=O)Nc2ccc3c(c2)nc(CCN2CCOCC2)n3C)cc1 | . | . | . | . | .
O=S(=O)(c1ccc(Cl)c(C(F)(F)F)c1)N1CCN(CC(O)COCC2CCCO2)CC1 (stereo not given) | . | . | 21µM | 18µM | .
Cc1cccc(/C=N/NC(=O)Cn2nnnc2N)n1 | . | . | . | . | .
O=C(CSc1ccc(-c2ccccn2)nn1)Nc1cccc(F)c1 | . | . | ? | 18µM | ?
O=C(/C=C/[C@H]1O[C@@H](n2ccc(=O)[nH]c2=O)[C@H](O)[C@@H]1O)NCc1ccccc1 | . | . | . | . | .
CC(=O)Nc1ccc(NC(=O)CSc2nc3c([nH]c4ccccc43)c(=O)n2-c2ccccc2F)cc1 | . | . | ? | ? | ?
CCOc1ccc(NC(=O)c2ccc3c(=O)n4nc(Nc5ccccc5C)sc4nc3c2)cc1 | / | / | ? | 6.5µM | /
CC(C)(CNC(=O)c1cc2ccccc2o1)N1CCOCC1 | . | . | . | . | .
CCOC(=O)/C=C/c1ccc2c(c1)S(=O)(=O)N(c1cccc(OC)c1)[C@H]2CC(=O)OCC | . | . | ? | ? | .
Cc1cn2c(=O)c(S(=O)(=O)Nc3ccc(OC(F)(F)F)cc3)c(C)nc2s1 | / | / | 20.6µM | 23.1µM | /
CCOC(=O)c1c(NC(=O)C2=COCCO2)sc2c1CCN(C(=O)OC)C2 | . | . | ? | 18.4µM | .
CN1C(=O)Cc2cc(S(=O)(=O)Nc3ccc(Cl)cc3)ccc21 | . | . | . | . | .
Cc1ccc(C(=O)CNc2ccccc2C)cc1 | . | . | . | . | .
CCOc1ccc(CCNC(=O)c2ccc3c(c2)N(Cc2ccccc2)C(=O)c2ccccc2S3=O)cc1OCC (stereo not given) | / | / | 16µM | 5.8µM | /
Cc1cc2c(cc1C)N(Cc1ccc(Cl)cc1)C1=NCCCN12 | / | 26µM | 2.6µM | 5.2µM | ?
O=C(NNC(=O)c1ccc([N+](=O)[O-])cc1C(=O)O)c1ccncc1 | . | . | . | . | .
O=C(CSc1ccc(F)cc1)Nc1ccc(N2CCOCC2)c(Cl)c1 | . | . | . | ? | .
CC1Cc2ccccc2N1C(=O)CSc1nnnn1C (stereo not given) | . | . | . | . | .
